High-throughput results as filed in PubChem BioAssay.
GCN5L2 inh – blocks human GCN5L2 histone acetyltransferase; Q92830; GCN5L2 HAT assay, ThioGlo1 CoA-SH fluorescence; Potency, µM (titrated, usually from 58.9 µM), inactives show top-dose activity change, negative = inhibition, hits mostly inhibitors; 390,000 compounds, 0.21% hits
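GCN5L2 (20 nM) in 50mM HEPES pH 7.5, 0.1mM EDTA, 0.01% Tween-20 preincubated 15 min with compounds at room temperature. Reaction started with H3(1-25) 75uM, acetyl-CoA 70uM, ThioGlo1 50uM; CoA-thiol fluorescence (Ex340/Em540) read at 0 and 20 min.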
L3MBTL1 block – inhibitors of human L3MBTL1; Potency, µM (top dose mostly 57.1 µM), inactives show at the highest dose activity, negative = inhibition, hits mostly inhibitors; AlphaScreen L3MBTL1–H3K9me1 peptide binding; Q9Y468; 230,000 compounds, 0.66% hits; also: nearly all actives have a fitted effect of over 60% in size
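AlphaScreen assay: L3MBTL1 (50 nM final) was preincubated 30 min at room temperature with biotinylated H3(1-15)K9me1 peptide (75 nM final), then 30 min with library compounds; streptavidin donor and nickel chelate acceptor beads (10 ug/mL final) added, 30 min dark.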
APE1 inh – APE1 (human) endonuclease inhibition | recombinant APE1, TAMRA/BHQ-2 abasic DNA cleavage fluorescence | Potency, µM (highest dose often 65.8 µM), without a hit: at the highest dose activity change, negative = inhibition, hits mostly inhibitors | 350,000 compounds, 0.35% hits | AID 2517;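 also: plate controls were vehicle for no effect and reference inhibitor for full effect; nearly all actives have a fitted effect of over 55% in size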
Target sequence (P27695 whole entry, looked up): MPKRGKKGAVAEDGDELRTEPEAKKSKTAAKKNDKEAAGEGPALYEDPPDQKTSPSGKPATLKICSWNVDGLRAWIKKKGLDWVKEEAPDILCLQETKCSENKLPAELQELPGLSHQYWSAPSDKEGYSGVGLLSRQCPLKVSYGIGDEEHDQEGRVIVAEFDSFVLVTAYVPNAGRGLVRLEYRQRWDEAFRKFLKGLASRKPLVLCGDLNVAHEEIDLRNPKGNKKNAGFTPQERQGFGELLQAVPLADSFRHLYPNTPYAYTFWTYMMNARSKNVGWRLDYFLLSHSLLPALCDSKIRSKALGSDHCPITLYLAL
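Step 1: APE1 (0.75 nM) with compound, 15 min RT. Step 2: add 50 nM fluorophore/quencher THF duplex. Step 3: three fluorescence reads 60 s apart (525/598 nm); read 3 minus read 1 = reaction progress.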
BLM helicase inh – blocks DNA unwinding by human BLM helicase. recombinant BLM DNA unwinding, fluorescence dequenching. AID 2528. 350,000 compounds, 0.2% hits. Potency, µM (series often up to 56.1 µM), without a hit: at the highest dose activity change, negative = inhibition, most hits filed as inhibitors. P54132;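 also: plate controls were vehicle for no effect and no enzyme for full effect; nearly all actives have a fitted effect of over 35% in size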
RECQ1 helicase – RECQ1 (human) helicase inhibition; P46063; Potency, µM (top dose mostly 57.3 µM), for the others: at the highest dose activity, negative = inhibition, actives largely listed as inhibitors; 240,000 compounds, 0.54% hits; RECQ1 DNA unwinding, red fluorescence kinetic read;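 also: plate controls were vehicle for no effect and no enzyme for full effect; nearly all actives have a fitted effect of over 30% in size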
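50 nM RECQ1T1 preincubated 15 min with compound in Tris pH 8.0 buffer with MgCl2, DTT, Tween-20 and 2.5 ug/ml poly(dI-dC); started with 200 nM TAMRA/BHQ-2 forked duplex and 2 mM ATP. Unwinding read as fluorescence (525/598 nm), two reads 2 h apart.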
KDM4E inh – inhibitors of human JMJD2E histone demethylase; AID 2147; JMJD2E catalytic domain, FDH-coupled NADH fluorescence (FDH is formaldehyde dehydrogenase); Potency, µM (doses to about 57.1 µM), inactives show at the top dose activity change, negative = inhibition, usual class: inhibitors; 230,000 compounds, 1.6% hits; B2RXH2; active = well fitted inhibition curve with a large enough effect, not every such curve was filed as active; inconclusive = small, poorly fitted or top-dose-only effect, or another doubt; inactive = no such curve, though single readings can be large or run the other way;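 also: 0% = wells with enzyme and -100% = buffer wells without enzyme; nearly all actives have a fitted effect of over 50% in size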
Target sequence (B2RXH2 1-337 limits assumed): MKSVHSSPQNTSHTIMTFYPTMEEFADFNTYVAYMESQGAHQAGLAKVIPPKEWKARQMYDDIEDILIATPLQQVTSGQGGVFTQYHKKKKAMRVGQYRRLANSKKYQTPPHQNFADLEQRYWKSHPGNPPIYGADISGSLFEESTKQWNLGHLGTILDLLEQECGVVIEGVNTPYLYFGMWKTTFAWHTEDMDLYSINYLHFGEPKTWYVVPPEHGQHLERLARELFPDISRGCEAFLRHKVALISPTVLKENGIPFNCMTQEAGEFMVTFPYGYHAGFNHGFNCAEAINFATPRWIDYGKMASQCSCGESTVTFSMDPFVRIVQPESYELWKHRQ
* = called active by the depositor; i = inactive; ? = inconclusive; / = no result shown; ! = a repeat was not active; [ ] = remark or other dose. Many of the other results were omitted from the sample, so hits are more common in it than they were. Unless noted, calls follow the shape of the dose curve; as a rule, active = well fitted curve in the direction sought with a large enough effect; inconclusive = small, poorly fitted or top-dose-only effect, or another doubt; inactive = no such curve, though single readings can be large; an effect the other way counts as inactive or inconclusive. Unless noted, % is scaled to controls: 0 for no effect and ±100 for the full control effect; potency is read from the fitted curve at half-maximal effect.

SMILES | GCN5L2 inh | L3MBTL1 block | APE1 inh | BLM helicase inh | RECQ1 helicase | KDM4E inh
COc1ccc(CSCC(=O)N/N=C/c2ccccc2O)cc1 | -2.8% | 2.0% | -12.0% | -7.3% | i | 31.6µM*
Oc1ccc(C=Nc2ccc3ncccc3c2)c(O)c1 | -6.0% | -5.0% | 1.3% | -15.2% | ? | 4.47µM*
COC(=O)c1cc(S(=O)(=O)N2CCOCC2)c(Cl)cc1N1CCOCC1 | -7.6% | / | 3.3% | -0.8% | i | -1.2%
CCOC(=O)c1sc(Nc2ccc(OCC)cc2)nc1C | 32.4% | -9.1% | -7.2% | -5.9% | -4.7% | ?
S=C(Nc1ccccc1)c1nc2ccccc2s1 | -0.2% | -16.4% | -1.5% | -1.4% | -0.7% | 0.2%
Cc1cc(F)ccc1OC1C=CC(c2ccc3c(c2)OCO3)OC1CO (centres undefined) | / | / | ? | -3.1%[12.4 µM] | i[11.5 µM] | /
COc1ccc(/C=C2\CCCC(C(=O)C(F)(F)F)=C2O)cc1OC | -1.2% | / | 2.5% | 1.0% | -14.3% | 25.1µM*
O.O.O.O.O.O.O.O=S(=O)([O-])[O-].[Co+2] | ? | / | ? | 8.91µM* | 15.8µM* | /
CCn1ccnc1CN1CCc2c([nH]c3ccccc23)C1C1CCCCC1 (centres undefined) | -7.4% | -18.0% | -1.3% | -10.3% | -5.6% | 28.2µM*
Cc1cccc(C2CN(C)CCc3c2cc(O)c(O)c3Cl)c1 (centres undefined) | 2.4% | -9.8% | -10.2% | / | -0.4% | 12.6µM*
CCOc1ccccc1/C=N/NC(=O)CSc1n[nH]c(=O)[nH]c1=O | -3.5% | 8.4% | -0.9% | -3.0% | i | -8.6%
COc1ccc(-c2[nH]n(-c3ccc([N+](=O)[O-])cc3)c(=O)c2C=NCc2ccncc2)cc1 | -8.2% | 15.1% | 4.6% | 7.94µM* | -11.3% | -4.3%
COc1ccc(CN2C(=O)c3ccccc3C2C(=O)NC2CCCC2)c(OC)c1 (centres undefined) | -1.7% | 4.5% | -0.3% | -4.1% | -17.3% | 8.1%
O=C(CN1C(=O)/C(=C/c2ccco2)SC1=S)Nc1ccc(C(=O)O)c(O)c1 | ? | / | ? | 42.7% | / | /
COc1cccc(/C=N/NC(=O)C(=O)NCc2cccnc2)c1O | 28.9% | ? | 8.3% | -10.2% | -4.0% | 10µM*
Oc1ccc(NC(=S)Nc2ccc(F)cc2)cc1 | -4.9% | -7.6% | 26.4% | -8.3% | / | /
CCn1nc(C)c2c(-c3ccccc3)cc(=O)n(C(C)C(=O)NCCC(C)C)c21 (centres undefined) | -6.2% | / | / | -4.0% | / | /
N[C@@H]1CCN(O)C1=O | -2.9% | / | 3.55µM*! | -11.2% | -2.1% | -14.6%
CC1=CC(C)(C)Nc2cc(C)c(C)cc21 | 0.5% | -16.4% | -4.9% | 1.7% | 1.4% | 11.2µM*
COc1ccc(CCN(/C=C2\Sc3ccccc3C2=O)C(C)=O)cc1OC | -6.3% | -1.2% | -2.4% | -4.5% | -2.3% | 31.6µM*
CCn1c(/C=C/c2ccc(O)c(O)c2)nc2ccccc2c1=O | -19.7% | 20µM* | -18.7% | -11.9% | / | /
CN1CCN(S(=O)(=O)c2ccc3c(c2)C(C)(C)C(=O)N3C)CC1 | -5.3% | -3.1% | 57.2% | 2.7% | / | /
CCc1ccc(CNc2ccc(O)cc2)cc1 | -20.5% | 7.94µM* | 5.1% | ? | i | 1.8%
COC(=O)CC1=C(C(=O)OC)C(c2cccs2)C(C#N)=C(N)O1 (centres undefined) | -0.4% | -1.9% | 8.6% | -0.9% | -2.7% | 22.4µM*
C=CCN1CCc2cc(O)c(O)cc2C(c2ccccc2)C1 (centres undefined) | -0.7% | -14.0% | 17.4% | / | -8.1% | ?
SMILES | GCN5L2 inh | L3MBTL1 block | APE1 inh | BLM helicase inh | RECQ1 helicase | KDM4E inh
CC(=O)NC1=NN(C(C)=O)C(C)(c2ccc3ccccc3c2)S1 (centres undefined) | -0.9% | 2.5% | 11.2% | -4.6% | 0.3% | 3.7%
CCC(C)/C=C/C1=CC2=C(Cl)C(=O)C3(C)OC(=O)C(C(=O)C(C)C(C)O)C3C2=CO1 (centres undefined) | -0.5% | -19.5% | 10µM* | -12.2% | -19.3% | ?
O=C1C(Nc2ccc(O)cc2)=C/C(=N/S(=O)(=O)c2cccs2)c2ccccc21 | -12.0% | 12.6µM* | ? | ? | -6.4% | 24.8%
C[C@H]1c2cccc(O)c2C(O)=C2C(=O)[C@]3(O)C(O)=C(C(N)=O)C(=O)C(N(C)C)[C@@H]3[C@@H](O)C21 (some centres undefined) | / | / | 4.3% | / | i | ?
O=C1c2ccccc2NC(c2ccc(O)cc2)N1Cc1ccco1 (centres undefined) | -13.7% | / | -2.7% | -17.2% | i | ?
O=C(NC1CC2CCCC(C1)N2C(=S)Nc1ccccc1)C1CC1 (centres undefined) | -0.6% | / | 20.6% | 0.2% | / | /
CC1=CC(C)(C)Nc2ccc(C)cc21 | 1.6% | -3.0% | -2.1% | 1.2% | -5.9% | 14.1µM*
COc1cc(/C=N/NC(N)=O)ccc1OCC(=O)Nc1ccc(C)c(C)c1 | -2.4% | -2.6% | 4.9% | 10µM* | -2.9% | -3.8%
CC(=O)Nc1ccc(NC(=O)C(NS(=O)(=O)c2cccc3nsnc23)C(C)C)cc1 (centres undefined) | -2.3% | / | 41.4% | 0.3% | / | /
CC(=O)NCCc1ccc(O)c(O)c1 | / | / | 24.6% | / | -9.9% | 17.8µM*
Cc1cccc(NC(=O)CN(C)S(=O)(=O)c2cccc3nsnc23)c1C | -19.5% | 6.8% | -2.7% | 2.8% | -5.5% | 20.3%
O=c1[nH]c2ccccc2nc1/C=C/c1ccccc1 | -3.3% | 12.2% | -6.1% | -2.6% | -14.3% | ?
FC(F)(F)c1ccccc1-c1nc(N2CCNCC2)c2ccccc2n1 | 1.2% | / | 2.7% | -10.0% | -5.7% | ?
CN(C)c1ccc(N=Nc2ccccc2C(=O)OCC(=O)Nc2ccccc2C(F)(F)F)cc1 | -7.3% | 25.1µM* | -5.7% | -11.1% | -7.4% | -0.1%
O=S(=O)(O)c1cc(O)c2c(N=Nc3ccc(Nc4ccccc4)c4c(S(=O)(=O)O)cccc34)cc(S(=O)(=O)O)cc2c1 | 12.6µM* | / | / | 79.1% | / | /
Cc1cccc(Cn2cnc3c(cnn3C(C)(C)C)c2=O)c1F | / | / | -4.8% | / | / | /
COc1cccc(NC(=O)CCNC(=O)Cn2cnc3ccccc3c2=O)c1 | -7.5% | / | / | 2.0% | / | /
O=[N+]([O-])c1cccc(N/N=C/c2cccc(O)c2O)c1 | -2.6% | ? | -10.4% | -8.8% | i | 14.1µM*
CC12CCC=CC1C(c1ccc(C(F)(F)F)cc1)N(Cc1ccccc1)C2=O (centres undefined) | / | / | -0.1% | -15.6% | -10.5% | /
CCCCc1cc(=O)oc2cc(C)cc(OCC(=O)N[C@@H](CSCc3ccccc3)C(=O)O)c12 | 1.78µM* | / | 7.3% | -0.8% | / | /
